AF4-AF9 inh: blocks AF4 peptide binding to human AF9 | AlphaScreen, biotin-AF4 peptide binding to FLAG-AF9 | inhibition, % at 10 µM | actives 0.47% (n = 350,000);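 active = every replicate reaching a set inhibition limit, whatever the replicate mean, cut at about 25% in these data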;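 also: 0% = plate neutral control median and 100% = total signal loss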
Target sequence (P42568 whole entry, looked up): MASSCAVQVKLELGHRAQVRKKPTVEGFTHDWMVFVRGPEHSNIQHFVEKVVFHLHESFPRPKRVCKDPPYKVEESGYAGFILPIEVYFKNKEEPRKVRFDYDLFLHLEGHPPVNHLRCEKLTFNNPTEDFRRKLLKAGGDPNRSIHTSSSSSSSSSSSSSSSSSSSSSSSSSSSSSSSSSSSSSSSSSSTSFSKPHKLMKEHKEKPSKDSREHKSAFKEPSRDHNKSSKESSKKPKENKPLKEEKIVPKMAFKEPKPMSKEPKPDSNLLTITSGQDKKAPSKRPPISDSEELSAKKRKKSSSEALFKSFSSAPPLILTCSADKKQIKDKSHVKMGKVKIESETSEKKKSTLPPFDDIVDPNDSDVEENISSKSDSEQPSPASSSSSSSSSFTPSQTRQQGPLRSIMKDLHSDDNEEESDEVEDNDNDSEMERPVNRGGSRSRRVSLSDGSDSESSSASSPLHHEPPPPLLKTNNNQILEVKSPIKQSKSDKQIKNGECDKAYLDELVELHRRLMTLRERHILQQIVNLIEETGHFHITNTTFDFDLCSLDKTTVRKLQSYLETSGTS
RAD52 anneal inh: blocks human RAD52 DNA annealing; P43351; recombinant RAD52 DNA annealing, FRET fluorescence; inhibition, % at 18.7 µM; actives 0.46% (n = 360,000); AID 651710;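 active = every replicate showing at least 50% inhibition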
NSD2 inh: NSD2 (human) methyltransferase inhibition | O96028 | NSD2 peptide methylation, AlphaScreen, 120 min | inhibition, % at 12.5 µM | actives 0.54% (n = 310,000) | AID 743445; in the data active = inhibition above about 50%
miR122 inh: blocks miR-122 activity in Huh7 sensor cells; Huh7 miR-122 Renilla luciferase sensor, 48 h; neutral wells = 0, positive control = 100; activation (reporter increase), % at 12.5 µM; actives 0.3% (n = 340,000); AID 602342;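 active = mean replicate activation score at least 90 and every replicate individually at or above 90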;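 also: higher luciferase means less miR-122 activity so hits act as miR-122 inhibitors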
CASP6 VEID inh: blocks human caspase-6 cleavage activity; P55212; purified caspase-6, Z-VEID-R110 cleavage fluorescence; inhibition, % at 12.5 µM; actives 0.53% (n = 350,000);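 active = mean inhibition across replicates at least about 35%, with every replicate also reaching that limit, limit read from the data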;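 also: 0% = median of neutral control wells and 100% = no fluorescence left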
Starred values were filed as active, the others as inactive; ? = inconclusive; . = no result given; ! = a repeat was not active; [ ] = dose if it differs, or a comment. Only some compounds are listed: those with a hit (about 1.5% of all), similar ones and a draw of the others.

SMILES	AF4-AF9 inh	RAD52 anneal inh	NSD2 inh	miR122 inh	CASP6 VEID inh
CN(C)CC#Cc1ccc([C@H]2[C@@H](CO)N3CCCCN(C(=O)CN(C)C)C[C@H]23)cc1	2	87*	.	33[16.7 µM]	2
O=C(CN1C(=O)NC2(CCOc3ccccc32)C1=O)c1ccc(Cl)cc1 (configuration not stated)	1	-6	-4	1	78*
Cc1[nH]c(=O)c(C(=O)/C=C/c2ccccc2F)c2c1CCCC2	-4	-14	19	182*	1
O=C1C(N2CCOCC2)=C(n2nnc3ccccc32)C(=O)c2ccccc21	.	.	117*	-18	.
CN1CCN(C(=O)C[C@@H]2CC[C@H]3[C@@H](COC[C@@H](O)CN3S(=O)(=O)c3cccc(Cl)c3)O2)CC1	-4	2	.	1[16.7 µM]	-1
C[C@H](CO)N1C[C@H](C)[C@@H](CN(C)Cc2ccc(Cl)c(Cl)c2)Oc2ccc(NC(=O)CCCN(C)C)cc2CC1=O	18	59*	.	-9[16.7 µM]	-70
CO[C@H]1CN(C)C(=O)c2ccc(NC(C)=O)cc2OC[C@H](C)N(Cc2cccnc2)C[C@H]1C	.	.	.	-2[16.7 µM]	.
COc1ccccc1Oc1ccc(S(=O)(=O)N2CCCCC2C)cc1 (configuration not stated)	1	-14	-6	.	.
COc1ccc2c3c([nH]c2c1)[C@@H](CO)N(C(=O)Nc1ccccc1F)CC31CN(C(C)=O)C1	2	7	.	.	4
COc1ccc(NC(=O)c2cc(-c3cccs3)on2)c(OC)c1	34*	-5	.	-2	0
Nc1ccc(C(=O)Nc2ccc3c(O)cc(S(=O)(=O)O)cc3c2)cc1	2	-43	8	-5	84*
CO[C@H]1CN(C)C(=O)c2ccc(NC(=O)C3CCOCC3)cc2OC[C@@H](C)N(Cc2cccnc2)C[C@H]1C	1	4	.	.	-4
Cc1cc(C(=O)Nc2cccc3c2O[C@@H](CN(C)CC2CCCCC2)[C@H](C)CN([C@H](C)CO)C3=O)n(C)n1	-15	7	.	3[16.7 µM]	1
CCC(=O)N1CC2(CCN(Cc3cncnc3)CC2)c2c([nH]c3cc(OC)ccc23)[C@@H]1CO	0	-8	.	.	.
COc1cccc(S(=O)(=O)N2C[C@H](O)COC[C@H]3O[C@H](CC(=O)Nc4ccccc4)CC[C@@H]32)c1	-2	-6	.	-4[16.7 µM]	1
O=C(NCCCn1ccnc1)c1cccc(S(=O)(=O)Nc2ccc(Br)cc2)c1	2	6	-1	72	-4
Oc1ccc(/C=N/NC(=S)Nc2cccnc2)cc1O	-3	-10	75*	.	13
COc1ccc(NC(=O)Nc2ccc3c(c2)CC(=O)N([C@H](C)CO)C[C@@H](C)[C@@H](CN(C)S(=O)(=O)c2ccccc2)O3)cc1	0	4	.	-12[16.7 µM]	-1
Cc1cc(C)n(CCNC(=O)C2CCC(=O)N(Cc3ccc(Cl)cc3)C2)n1 (configuration not stated)	-1	-2	-1	-2	63*
Cc1ccc2cc(CN(CC3CCCO3)C(=O)NC3CCCCC3)c(=O)[nH]c2c1C (configuration not stated)	.	.	2	11	.
CC(=O)N1CC2(C1)[C@H](c1ccccc1)[C@H](CO)N2Cc1ccccc1F	.	-8	.	.	.
C[C@H](NC(=O)C[C@@H]1C[C@@H]2c3cc(NC(=O)NC4CCCC4)ccc3O[C@@H]2[C@H](CO)O1)c1ccccc1	-2	11	.	8[16.7 µM]	1
CN1CCN(C(=O)C[C@H]2CC[C@H]3[C@@H](COC[C@H](O)CN3Cc3cccc(Cl)c3)O2)CC1	0	24	.	-2[16.7 µM]	-1
Cc1ccc(S(=O)(=O)N2C[C@@H]3N[C@H](C2)C3c2ccc(-c3cccc(C#N)c3)cc2)cc1 (some centres not stated)	-4	82*!	.	.	-1
O=C(NC(=C(Cl)Cl)S(=O)(=O)c1ccc(Cl)cc1)c1ccccc1	7	-12	5	0	39*
SMILES	AF4-AF9 inh	RAD52 anneal inh	NSD2 inh	miR122 inh	CASP6 VEID inh
CC(C)NC(=O)N(C)C[C@@H]1OCCCC[C@H](C)Oc2ccc(NS(=O)(=O)c3ccccc3)cc2C(=O)N([C@H](C)CO)C[C@@H]1C	-1	12	.	-7[16.7 µM]	11
CC(C)NC(=O)Nc1ccc2c(c1)CC(=O)N([C@H](C)CO)C[C@@H](C)[C@@H](CN(C)Cc1ccc(Oc3ccccc3)cc1)O2	?	-29	.	97*[16.7 µM]	0
C[C@@H]1CN([C@@H](C)CO)C(=O)c2cccc(NS(=O)(=O)c3ccccc3)c2O[C@@H]1CN(C)Cc1ccc(C(=O)Nc2ccccc2N)cc1	0	-8	.	181*[16.7 µM]	3
Cc1ccc(-c2ccc(C3[C@@H]4CN(S(=O)(=O)c5ccccc5)C[C@H]3N4)cc2)cc1 (some centres not stated)	-4	98*!	.	.	-3
CNC[C@H]1Oc2ncc(C#CC3CCCCC3)cc2C(=O)N([C@@H](C)CO)C[C@H]1C	17	8	.	0[16.7 µM]	0
Cc1ccc(Sc2ccc(S(=O)(=O)Nc3ccc(CC(=O)O)cc3)cc2)cc1C	1	-32	7	1	41*
